B2AR arrestin ag – agonists recruiting beta-arrestin to human beta2-adrenergic receptor; P07550; HTLA Tango cells, beta-arrestin recruitment, luciferase luminescence, 18 h; 44,000 tested, under 10 active; Potency, µM (top dose mostly 46.1 µM), actives largely listed as activators;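 also: potency is read from the fitted curve at half-maximal effect; 0% = DMSO and full agonism = EC100 isoproterenol or metaproterenol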
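Tango cell line, 1% FBS DMEM; cpd titration up to 46 microM; 18 hr, 37 degrees C, 5% CO2. Luciferin/ATP substrate mix added, 15 min RT, luminescence. %Activity, CRC fitting, curve-class categorization.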
HTT prom inh – inhibits huntingtin promoter activity. HEK293 HTT promoter firefly luciferase reporter, 24 h. Potency, µM (series often up to 57.5 µM), for inactives: top-dose activity change, negative = inhibition, most hits filed as inhibitors. actives 0.93% (n = 48,000). AID 1508623; also: potency is read from the fitted curve at half-maximal effect; nearly all actives have a fitted effect of over 50% in size
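Firefly luciferase signal from promoter-reporter HEK293 cells was scaled between vehicle (0%) and zero RLU (-100%). Compounds were tested at final concentrations of up to 57.5 uM over 24 h at 37 degrees C. PTC124 at 50 uM final served as control inhibitor.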
GPR32 ag – agonists of human resolvin D1 receptor DRV1 (GPR32); actives 2.5% (n = 48,000); CHO-K1 GPR32 beta-arrestin PathHunter luminescence, 90 min; zero percent set by DMSO-only wells; activation, % at 76.9 µM; O75388;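 active = activation of at least 60% and not above a set upper limit, about 1 call in 100 departs from these limits; inconclusive = activation of 40% to 60%, or above that upper limit; inactive = activation under 40%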; also: 0% is about no effect
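Agonism was scored as beta-arrestin recruitment to ProLink-fused GPR32 in stably transfected CHO-K1 cells, giving a chemiluminescent beta-Gal signal; compounds were incubated 90 min at 37 °C.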
HTT-AS act – activates huntingtin-antisense promoter activity | AID 1508624 | Potency, µM (top dose mostly 57.5 µM), without a hit: at the top dose activity change, positive = activation, usual class: activators | HEK293 HTT-AS promoter firefly luciferase reporter, 24 h; response scale: percent change from vehicle, -100% = no light | actives 0.24% (n = 48,000); also: potency is read from the fitted curve at half-maximal effect; nearly all actives have a fitted effect of over 55% in size
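Firefly luciferase readout (Dual-Glo, 10 min RT) after 24 h, 37 °C compound exposure (final up to 57.5 uM) of HEK293 reporter cells cultured 24 h beforehand; PTC124 at 50 uM final as control inhibitor; activity scaled vehicle 0%, zero RLU -100%.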
GALK inhibitor – inhibits human galactokinase; 44,000 tested, under 10 active; P51570; recombinant GALK, Kinase-Glo ATP luminescence, 1 h; AID 1347072; Potency, µM (titrated, usually from 57.5 µM), inactives show at the top dose activity, negative = inhibition, actives largely listed as inhibitors;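 also: plate controls were full GALK reaction for no effect and reaction lacking GALK for full effect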
Target sequence (P51570 whole entry, looked up): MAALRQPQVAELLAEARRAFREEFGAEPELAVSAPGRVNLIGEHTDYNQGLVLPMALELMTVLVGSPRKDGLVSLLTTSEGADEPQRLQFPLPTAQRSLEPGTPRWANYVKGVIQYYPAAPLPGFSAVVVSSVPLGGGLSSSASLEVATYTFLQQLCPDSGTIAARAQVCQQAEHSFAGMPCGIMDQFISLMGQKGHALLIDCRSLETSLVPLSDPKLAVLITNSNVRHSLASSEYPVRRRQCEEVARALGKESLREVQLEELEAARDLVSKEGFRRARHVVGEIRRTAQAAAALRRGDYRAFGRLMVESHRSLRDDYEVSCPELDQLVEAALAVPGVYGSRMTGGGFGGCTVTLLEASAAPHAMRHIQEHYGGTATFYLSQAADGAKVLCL
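5 nM GALK with 35 µM ATP and 100 µM galactose in HEPES pH 8.0, MgCl2, NaCl, DTT, BSA; 1 h RT reaction, remaining ATP detected by Kinase-Glo Plus luminescence after 10 min; qHTS concentration series.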
TSG101-PTAP inh – blocks PTAP binding to human TSG101, validation. Q99816. Fluorescence polarization, FITC-PTAP peptide/Tsg101, 20 min. Potency, µM (top dose mostly 115 µM), hits mostly inhibitors. 44,000 tested, under 10 active; also: potency is read from the fitted curve at half-maximal effect; 0% is about no effect
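Compounds pinned into 10 uM Tsg101 binding domain, then 50 nM FITC-PTAP peptide added in pH 7.5 HEPES buffer; FP read after 20 min, room temperature. Total S+P intensity flags fluorescent compounds; active cut-off <25 µM, efficacy <60%.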
* marks the source's active call; other numbers are inactive results; i = inactive; ? = inconclusive; / = not tested or not shown; ! = not confirmed by another sample; [ ] = dose if it differs, or a comment. An excerpt weighted towards active compounds, which were near 3.7% of everything screened. Unless noted, calls follow the shape of the dose curve; as a rule, active = well fitted curve in the direction sought with a large enough effect; inconclusive = small, poorly fitted or top-dose-only effect, or another doubt; inactive = no such curve, though single readings can be large; an effect the other way counts as inactive or inconclusive.

SMILES	B2AR arrestin ag	HTT prom inh	GPR32 ag	HTT-AS act	GALK inhibitor	TSG101-PTAP inh
COc1ccc(-c2noc(N3CCC(C(=O)N4CCN(c5ccccc5F)CC4)CC3)n2)cc1	i	?	-24	-48%	0%	i
Oc1ccc(Cl)cc1Cc1cc(Cl)ccc1O	/	?	69*	-94%	/	/
CCN(CC)C(=S)SSC(=S)N(CC)CC	/	?	92*!	-7%	/	/
O=C(Nc1ccccc1)c1cccc(S(=O)(=O)Nc2cccc(F)c2)c1	i	?	48	-21%	-4%	i
Cc1ccc(NC(=O)c2nnn(Cc3cccc(C(F)(F)F)c3)c2N)c(C)c1	i	-27%	93*	1%	-3%	i
O=C(CN1CCN(Cc2ccccc2F)C1=O)NCc1ccccc1	i	0%	13	-11%	1%	i
Cc1c(NC(=O)c2ccc(OC(C)C)cc2)cccc1-c1nc2ncccc2o1	i	2%	89*	-2%	2%	i
COc1ccc(CNc2oc(-c3ccc(COc4ccc(Cl)cc4)o3)nc2C#N)cc1	i	22µM*	-20	-60%	2%	i
COc1ccc(-c2noc(CSc3nnc(C)n3-c3ccc(C)cc3)n2)cc1OC	i	?	2	-37%	-11%	i
CN(C)CC(C)(C)CNc1nn2c(-c3ccccc3)nnc2cc1C1CCC1	/	-22%	/	-27%	/	/
C[C@]12CC[C@H](O)CC1=CC[C@@H]1[C@H]2CC[C@]2(C)C(c3cccnc3)=CC[C@H]12	/	1%[25.2 µM]	/	-11%[25.1 µM]	/	/
Clc1ccc2ncc(-c3cccc(NC4CNC4)n3)n2c1	/	-25%	/	-6%	/	/
O=C1Nc2ccccc2Oc2cc(Oc3ccccc3)ccc21	i	-12%	-14	-7%	-1%	i
COc1cc(NC(=O)CN(C)S(=O)(=O)c2ccc3[nH]c4c(c3c2)CCCC4)cc(OC)c1OC	i	0%	105*	-24%	1%	i
CCCCCCCCCCCCOCCOCCOCCOCCOCCOCCOCCOCCOCCO	/	-29%	99*	-72%	/	/
CCOc1ccc(Cn2nnc(C(=O)Nc3cccc(SC)c3)c2N)cc1	i	2%	-3	6%	-1%	i
Cc1ccc(-c2c(C)n3c4c(=O)n(C)c(=O)n(C)c4nc3n2CCO)cc1	i	2µM*	?	-43%	1%	i
O=C(CSc1nc(-c2ccccc2)no1)N1CCN(c2ccccc2F)CC1	i	8%	1	-9%	2%	i
CCC(=O)N1c2ccc(S(=O)(=O)NCc3cccc(OC)c3)cc2CC1C (stereo not drawn)	i	?	45	-23%	-1%	i
N#Cc1c(-n2ncnc2-c2ccc(Br)cc2)sc2c1CCCCC2	i	?	-1	-17%	-1%	i
O=C(c1cncc(Br)c1)N1CCC(N2CCCC2)CC1	/	6%	/	-1%	/	/
CCCNc1nc2c(c(=O)n(C)c(=O)n2C)n1CC(O)COc1ccccc1 (stereo not drawn)	i	-5%	8	-12%	3%	i
CC(=O)N1c2c(cc(Br)cc2S(=O)(=O)Nc2ccc(OC(F)(F)F)cc2)CC1C (stereo not drawn)	i	25µM*	31	-63%	0%	i
CCOC(=O)c1cc(-c2ccccc2)n(CCC(=O)Nc2ccc(Cl)c(C(F)(F)F)c2)c1C	i	22µM*	10	-51%	0%	i
Cc1cccc(CCNC(=O)c2c[nH]c3ccc(S(=O)(=O)Nc4ccccc4F)cc3c2=O)c1	i	22µM*	11	-46%	-2%	i
SMILES	B2AR arrestin ag	HTT prom inh	GPR32 ag	HTT-AS act	GALK inhibitor	TSG101-PTAP inh
O=C(Nc1cccc(Cl)c1)Nc1ncc(CCNc2ncnc3ccsc23)s1	/	-7%	/	-26%	/	/
O=C1CC(c2ccc(Cl)cc2)c2cc3c(cc2N1)OCCO3 (stereo not drawn)	i	?	80*	-29%	-7%	i
CCC(C(=O)O)c1ccc(N2Cc3ccccc3C2=O)cc1 (stereo not drawn)	/	5%	16	?	/	/
CCN(CC)CCn1c(-c2ccccc2)csc1=Nc1ccccc1	i	-5%[11.5 µM]	85*	16%	2%	i
COc1cc2[nH]c(=O)n(CCCC(=O)N3CCN(c4cccc(C(F)(F)F)c4)CC3)c(=O)c2cc1OC	i	2%	0	-3%	1%	i
NC(=O)c1c(OCc2c(F)cc(Br)cc2F)nsc1NC(=O)NCCCCN1CCCC1	/	-20%	/	-23%	/	/
CC1CCN(C(=O)c2cc3c(=O)n(C)c4ccccc4c3s2)CC1	i	18%	-7	15%	-4%	i
CS(=O)(=O)c1ccc(C(=O)Nc2ccc(Cl)c(-c3ccccn3)c2)c(Cl)c1	/	17%	/	-4%	/	/
Cc1cc(F)ccc1NC(=O)c1csc2c1CCC(C)C2 (stereo not drawn)	i	53%	-6	3.2µM*	1%	i
Clc1cccc(N2CCN(c3ncnc4c3nc3n4CCCCC3)CC2)c1	i	10µM*	32	-61%	3%	i
CCS(=O)(=O)N1CCc2cc(C(=O)Nc3cccc(C)c3C)ccc21	i	24%	8	28%	-10%	i
CCc1ccc(NC(=O)Cn2nc3c4ccccc4n(Cc4ccccc4)cc-3c2=O)cc1	i	-8%	84*	-7%	-2%	i
O=C(NC1CCCC1)c1ccc(CSc2nc3cccnc3n2Cc2ccc(F)cc2)cc1	i	-3%	-4	-9%	2%	i
COc1ccc(OC)c(NS(=O)(=O)c2ccc3[nH]c4c(c3c2)CCCCC4)c1	i	?	2	-32%	1%	i
COc1ccc(CNc2oc(-c3ccc(COc4ccccc4C)o3)nc2C#N)cc1	i	20µM*	-28	-64%	-9%	i

Source: PubChem
